High-throughput results: PubChem BioAssay, National Center for Advancing Translational Sciences (NCATS)
In the library only some 7.9% were active in any assay of this set; here they are far more common.
KB-V1 MDR tox: kills drug-selected multidrug resistant KB-V1 cells; KB-V1 MDR cells viability, CellTiter-Glo, 72 h; Potency, µM (doses to about 46.1 µM), hits mostly cytotoxic; hit rate 3.4% among 400,000; AID 1347076; also: % is scaled to controls: 0 for no effect and ±100 for the full control effect; nearly all actives have a fitted effect of over 60% in size
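Potencies derive from concentration-effect curves fitted to normalized luminescence (CellTiter-Glo) of KB-V1 cells treated for 72 h at 37 degrees C in phenol-red-free DMEM containing 10% FBS.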
MCF10A rereplic: DNA re-replication induction in MCF 10a cells; hit rate 2.9% among 350,000; AID 624296; Potency, µM (titrated, usually from 46.1 µM), inactives show at the top dose activity, positive = re-replication, actives largely listed as activators; MCF 10A DNA re-replication, Hoechst nuclear intensity, 48 h; also: % of control where 0% means no effect; nearly all actives have a fitted effect of over 50% in size
SW480 rereplic: inducers of DNA re-replication in SW480 colon cancer cells | AID 624297 | SW480 DNA re-replication, Hoechst DNA content imaging, 48 h | hit rate 1.8% among 340,000 | Potency, µM (top dose mostly 46.1 µM), for the others: top-dose re-replication activation, hits mostly activators; also: % of control where 0% means no effect; nearly all actives have a fitted effect of over 55% in size
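Cells (250 per well) received 23 nL compound or DMSO by pin tool and were kept 48 hr at 37 C, 5% CO2. Nuclei were then stained with Hoechst for 40 min and scanned for DNA content.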
KB-3-1 tox: KB-3-1 parental cell cytotoxicity; KB-3-1 viability, CellTiter-Glo ATP luminescence, 72 h; Potency, µM (titrated, usually from 46.1 µM), most hits filed as cytotoxic; hit rate 1.4% among 400,000; AID 1347075; also: % is scaled to controls: 0 for no effect and ±100 for the full control effect; nearly all actives have a fitted effect of over 60% in size
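KB-3-1 parental drug-naive adenocarcinoma cells in DMEM/10% FBS, incubated 72 h at 37 C with pin-transferred compounds across a concentration series. Viability by CellTiter-Glo luminescence; concentration-response curves fitted after normalization.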
HT1080-NT tox: kills 2HG-producing HT-1080-NT fibrosarcoma cells | Potency, µM (top dose mostly 46.1 µM), inactives show at the highest dose activity, negative = less viability, most hits filed as cytotoxic | HT-1080-NT fibrosarcoma viability, CellTiter-Glo ATP luminescence, 48 h | hit rate 1.6% among 360,000 | AID 686970;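 also: NT is the 2HG producing partner of a matched IDH1 knockdown line; 0% = DMSO-treated cells and -100% = media-only wells without cells; nearly all actives have a fitted effect of over 55% in size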
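HT-1080-NT fibrosarcoma cells (2HG-overproducing), 750 cells/well in RPMI with 5% FBS, dosed after 2 h and incubated 48 h at 37C. CellTiter-Glo luminescence normalized to DMSO and no-cell wells; concentration-response curves fitted and classed.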
HT1080 IDH1KD tx: kills HT-1080 cells with IDH1 knockdown. HT-1080 IDH1 knockdown viability, ATP luminescence, 48 h. Potency, µM (titrated, usually from 46.1 µM), inactives show at the highest dose activity, negative = toxicity, actives largely listed as cytotoxic. hit rate 2% among 360,000. AID 686971;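 also: 0% = DMSO wells and -100% = cell-free medium wells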
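Cytotoxicity counter-line: IDH1KD HT-1080, 48 h, CellTiter-Glo. Curves classed by r2, magnitude and activity.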
Active calls of the source: *; i = inactive; ? = inconclusive; nt = not tested or not shown; [ ] = remark or other dose. Calls follow the shape of the dose curve; as a rule, active = well fitted curve in the direction sought with a large enough effect; inconclusive = small, poorly fitted or top-dose-only effect, or another doubt; inactive = no such curve, though single readings can be large; an effect the other way counts as inactive or inconclusive. Potency is read from the fitted curve at half-maximal effect.

SMILES	KB-V1 MDR tox	MCF10A rereplic	SW480 rereplic	KB-3-1 tox	HT1080-NT tox	HT1080 IDH1KD tx
O=C(O)c1ccccc1Nc1ccc([N+](=O)[O-])cc1	?	9.6%	1.6%	9.2µM*	?	?
N#CC1(NC(=O)CSc2nnc(C3CC3)n2N)CCCCC1	i	nt	nt	i	15.4%	16.5%
Cc1nn(Cc2ccc(Cl)cc2)c(C)c1NC(=O)c1cc(-c2ccc3c(c2)OCO3)on1	i	4.61µM*	?	4.11µM*	nt	nt
CCOC(=O)c1ccc(NC(=O)CSc2nnc(CNC(=O)c3ccc(OC)cc3)n2CC)cc1	i	nt	nt	i	nt	nt
Cc1ccc2c(C)c(C)c(=O)n(C)c2c1	14.6µM*	2.4%	-2.4%	i	8.7%	12.6%
c1ccc(CCNc2ccnc3cc4ccccc4cc23)cc1	8.2µM*	16.4µM*	16.4µM*	18.4µM*	18.4µM*	20.6µM*
C[C@]12c3[nH]c4cc(-c5ccco5)ccc4c3CCN1C(=O)[C@@H](CC(=O)NCc1cccc(C(F)(F)F)c1)C[C@@H]2C(=O)N1CCCCC1	?	-40.7%	?	18.4µM*	?	?
O=C(NNC(=O)c1cc(Cl)ccc1O)c1cccs1	i	-3.4%	20.6µM*	i	-28.5%	?
O=C(CCN1C(=O)/C(=C/c2ccccc2Cl)SC1=S)NCCCN1CCOCC1	i	-3.9%	?	14.6µM*	3.4%	-9.2%
N#Cc1cccc(Cn2cc(C(F)(F)F)ccc2=O)c1	i	1.5%	-2.8%	i	0.8%	4.0%
O=C(CN(c1ccc(Cl)cc1)S(=O)(=O)c1ccc(Cl)c([N+](=O)[O-])c1)NCCc1ccc(F)cc1	i	3.66µM*	6.4%	i	11.7%	16.9%
CC(=O)NC(=S)Nc1ccc(NC(=O)COc2ccc(Cl)cc2Cl)cc1	i	8.2%	2.6%	i	?	?
CCOc1ccc(CNS(=O)(=O)c2cc3c(cc2C)NC(=O)CO3)cc1	i	nt	nt	i	nt	nt
CC(C)CCNc1nc(-c2ccco2)c2c(c1C#N)CCCC2	i	7.31µM*	?	i	?	?
CCN(C(=O)Cn1c(C(=O)OC)cc2sccc21)c1cccc(C)c1	i	nt	nt	i	nt	nt
O=C(Cc1n[nH]c(=O)c2ccccc12)OCC(=O)c1ccc2c(c1)OCCO2	?	2.06µM*	4.61µM*	1.46µM*	?	8.2µM*
COc1cccc(/C=N/Nc2ccc(C(=O)O)cc2)c1O	?	-1.3%	-8.4%	16.4µM*	18.4µM*	20.6µM*
NC(=S)NN=C1c2ccccc2-c2c(F)c(F)c(F)c(F)c21	?	6.51µM*	14.6µM*	?	-17.4%	?
Oc1ccc(N=Nc2ccc3c(c2)OCCO3)c2ncccc12	?	?	10.9%	i	?	3.66µM*
Cc1c2cnn(CC(=O)NCc3ccc(F)cc3)c(=O)c2c(C)n1Cc1ccccc1Cl	i	nt	nt	?	nt	nt
CC(C)(C)C(=O)Cn1c(=N)n(Cc2ccccc2)c2ccccc21	?	17.8µM*	?	?	?	?
CCc1nc2c(OCc3ccccc3)cccn2c1N(C)C(=O)COc1ccccc1	i	nt	nt	i	0.4%	-14.4%
NC(=S)N=Nc1c(O)n(CCCl)c2ccc(Cl)cc12	13µM*	-2.6%	12.7%	?	-20.8%	?
CCCS(=O)(=O)NC(=O)C1(C)CCCN(C(=O)c2c(F)ccc(C)c2F)C1 (stereo not given)	i	nt	nt	i	12.3%	7.0%
COc1cnc(-c2ccccn2)nc1Oc1ccccc1Cl	i	2.9%	-9.5%	i	13.5%	1.3%
SMILES	KB-V1 MDR tox	MCF10A rereplic	SW480 rereplic	KB-3-1 tox	HT1080-NT tox	HT1080 IDH1KD tx
Cc1ccc(S(=O)(=O)N2CCN(C(=O)C3COc4ccccc4O3)CC2)cc1C (stereo not given)	9.2µM*	11.8%	0.9%	i	-2.4%	-0.1%
COc1ccc(NC(=O)Nc2ccc3c(c2)CCC3)cc1OC	i	1.6%	1.5%	i	4.9%	8.5%
Cc1cc(NC(=O)CSc2nc3c(C)ccc(C)c3cc2C#N)no1	i	0.4%	3.7%	i	-4.0%	-6.5%
COc1ccccc1NS(=O)(=O)c1cc(NC(=O)c2sccc2C)ccc1N1CCOCC1	i	8.1%	11.2%	i	-21.9%	-27.6%
Cc1ccc(-n2c(SCC(=O)OC(C)C)nnc2-c2ccccn2)cc1	20.6µM*	-2.7%	1.0%	i	-20.0%	3.0%
CCOc1ccc(-c2cc3c(=O)n(CC(=O)NCc4ccccc4)ccn3n2)cc1	i	nt	nt	i	nt	nt
O=C1N=C(N2CCN(c3cccc4ccccc34)CC2)S/C1=C/c1cccs1	i	-21.3%	0.7%	i	-1.6%	-0.4%
CC1CCc2c(sc(NC(=O)c3ccccc3)c2C(=O)Nc2ccccc2)C1 (stereo not given)	i	nt	nt	i	nt	nt
CCCS(=O)(=O)N1CC(=O)N(c2cccc(Cl)c2C)C(C)(C(=O)NC2CCCC2)C1 (stereo not given)	i	nt	nt	i	nt	nt
COc1ccc(CC(=O)Nc2cccc(-c3nnc(-c4ccccc4)o3)c2)cc1OC	?	20.6µM*	43.8%	?	?	-20.6%
COc1cc(OC)c(NC2=C(c3ccc(C(F)(F)F)cc3)C(=O)c3ccccc32)cc1Cl	i	nt	nt	i	nt	nt
CCO[C@@H]1c2c(ccc3ccc(=O)oc23)OC(C)(C)[C@@H]1O	i	-9.9%	2.2%	i	-1.5%	2.8%
CC(C)n1c(SCC(=O)NCc2ccco2)nc2c1c(=O)n(C)c(=O)n2C	i	16.4µM*	-1.7%	i	-8.5%	-0.4%
CCCNS(=O)(=O)c1ccc(CCC(=O)Nc2ccc3c(c2)OCCO3)cc1	i	-23.5%	0.7%	i	4.2%	3.6%
COc1cc(C(=O)Nc2ccccc2C2COC(=O)C2=N)cc(OC)c1OC (stereo not given)	11.6µM*	-5.0%	-18.8%	i	-5.5%	-4.4%
CC1CCN(C(=O)CSc2nc(-c3ccc(F)cc3)cc(C(F)(F)F)n2)CC1	?	nt	nt	i	nt	nt
COC(=O)c1ccc(-n2c(C)cc(C(=O)CSc3cccc[n+]3[O-])c2C)cc1	?	1.3µM*	-4.0%	i	-2.3%	-17.7%
O=C1CC(N2CCN(Cc3ccccc3)CC2)C(=O)N1CCc1ccccc1 (stereo not given)	i	25.9µM*	-5.0%	i	6.8%	5.3%
Cc1ccc(C)c(N2CCN(C(=O)C3CCN(S(=O)(=O)c4c(C)noc4C)CC3)CC2)c1	?	17.4%	?	8.2µM*	-25.0%	18.4µM*
COc1ccc(CNC(=O)Cn2ncc3c(=O)oc4ccc(C)cc4c32)c(OC)c1	i	nt	nt	i	nt	nt
COc1cccc(/C(O)=C/c2nc3ccc(C(=O)NCCc4ccc(Cl)cc4)cc3[nH]c2=O)c1	?	8.2µM*	11.6µM*	20.6µM*	18.4µM*	?
CCOC(=O)c1cnc(Nc2nc3ccccc3o2)nc1CSC(=S)N(CC)CC	?	?	?	1.3µM*	7.9%	7.9%
